Source: PubChem BioAssay AID1159580 (chemical genetic matrix, 2015)
In all, about 5,500 compounds went through this assay and about 2,000 (36%) were called active. About 18% were inconclusive and are not listed. Rule as the data show it: active = normalized growth mostly below about 0.91 (no sharp cut-off); inconclusive = no clear call, values can overlap the other calls; inactive = mostly above about 0.92. This is one part of the list.

Assay: chemical genetic growth profiling, strain panel (AID 1159580);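 also: tested at 20 µM; growth read once vehicle control cultures reached saturation at 30 °C; 1 = growth at the plate median or of vehicle wells; lower values mean less growth of the strain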
Settings: growth OD

Measured: normalized growth

Cc1c(N(C)C)c(=O)n(-c2ccccc2)n1C
inactive: S. cerevisiae deletion strains, locus YKL009W, strain mrt4, stronger effect = lower value 0.984 | S. cerevisiae deletion strains, locus YKL068W, stronger effect = lower value 0.991 | S. cerevisiae deletion strains, locus YKL085W, strain MDH1 (second series), stronger effect = lower value 0.985 | S. cerevisiae deletion strains, locus YKL085W, strain MDH1, stronger effect = lower value 0.985 | S. cerevisiae deletion strains, locus YKL160W, strain elf1, stronger effect = lower value 0.988 | S. cerevisiae deletion strains, locus YKL190W, strain CNB1, stronger effect = lower value 0.988 | S. cerevisiae deletion strains, locus YKR001C, strain vps1, stronger effect = lower value 1 | S. cerevisiae deletion strains, locus YKR026C, strain gcn3, stronger effect = lower value 0.992 | S. cerevisiae deletion strains, locus YKR091W, strain srl3, stronger effect = lower value 0.976 | S. cerevisiae deletion strains, locus YLL001W, strain dnm1, stronger effect = lower value 0.972 | S. cerevisiae deletion strains, locus YLL026W, stronger effect = lower value 0.973 | S. cerevisiae deletion strains, locus YLL041C, strain sdh2, stronger effect = lower value 0.992 | S. cerevisiae deletion strains, locus YLR027C, strain aat2, stronger effect = lower value 0.97 | S. cerevisiae deletion strains, locus YLR039C, strain RIC1, stronger effect = lower value 0.983 | S. cerevisiae deletion strains, locus YLR058C, strain SHM2, stronger effect = lower value 0.997 | S. cerevisiae deletion strains, locus YLR102C, strain apc9, stronger effect = lower value 0.992 | S. cerevisiae deletion strains, locus YLR113W, strain HOG1, stronger effect = lower value 1.03 | S. cerevisiae deletion strains, locus YLR221C, strain rsa3, stronger effect = lower value 1.06 | S. cerevisiae deletion strains, locus YLR258W, strain gsy2, stronger effect = lower value 0.985 | S. cerevisiae deletion strains, locus YLR262C, strain YPT6 (second series), stronger effect = lower value 0.971 | S. cerevisiae deletion strains, locus YLR262C, strain YPT6, stronger effect = lower value 0.972 | S. cerevisiae deletion strains, locus YLR268W, strain sec22, stronger effect = lower value 0.963 | S. cerevisiae deletion strains, locus YLR320W, strain mms22, stronger effect = lower value 0.994 | S. cerevisiae deletion strains, locus YLR330W, strain CHS5, stronger effect = lower value 0.989 | S. cerevisiae deletion strains, locus YLR342W, strain FKS1 (second series), stronger effect = lower value 1.05 | S. cerevisiae deletion strains, locus YLR342W, strain FKS1, stronger effect = lower value 0.961 | S. cerevisiae deletion strains, locus YLR357W, strain rsc2, stronger effect = lower value 0.935 | S. cerevisiae deletion strains, locus YLR370C, strain arc18, stronger effect = lower value 0.984 | S. cerevisiae deletion strains, locus YLR371W, strain rom2, stronger effect = lower value 0.991 | S. cerevisiae deletion strains, locus YLR384C, strain iki3, stronger effect = lower value 0.991 | S. cerevisiae deletion strains, locus YLR418C, strain cdc73, stronger effect = lower value 1.03 | S. cerevisiae deletion strains, locus YML016C, strain PPZ1, stronger effect = lower value 1 | S. cerevisiae deletion strains, locus YML032C, strain rad52, stronger effect = lower value 0.967 | S. cerevisiae deletion strains, locus YML120C, strain ndi1, stronger effect = lower value 0.993 | S. cerevisiae deletion strains, locus YML124C, strain tub3, stronger effect = lower value 0.997 | S. cerevisiae deletion strains, locus YMR058W, strain fet3, stronger effect = lower value 1.01 | S. cerevisiae deletion strains, locus YMR078C, strain ctf18, stronger effect = lower value 0.985 | S. cerevisiae deletion strains, locus YMR125W, strain sto1, stronger effect = lower value 0.989 | S. cerevisiae deletion strains, locus YMR129W, stronger effect = lower value 0.991 | S. cerevisiae deletion strains, locus YMR205C, strain PFK2, stronger effect = lower value 0.991 | S. cerevisiae deletion strains, locus YMR223W, strain ubp8, stronger effect = lower value 1.02 | S. cerevisiae deletion strains, locus YMR231W, strain pep5, stronger effect = lower value 0.978 | S. cerevisiae deletion strains, locus YMR263W, strain SAP30, stronger effect = lower value 0.989 | S. cerevisiae deletion strains, locus YMR307W, strain GAS1, stronger effect = lower value 1.08 | S. cerevisiae deletion strains, locus YNL067W, strain RPL9B, stronger effect = lower value 0.978 | S. cerevisiae deletion strains, locus YNL071W, strain lat1, stronger effect = lower value 1 | S. cerevisiae deletion strains, locus YNL128W, strain TEP1, stronger effect = lower value 0.983 | S. cerevisiae deletion strains, locus YNL153C, strain GIM3, stronger effect = lower value 0.985 | S. cerevisiae deletion strains, locus YNL183C, strain NPR1, stronger effect = lower value 0.988 | S. cerevisiae deletion strains, locus YNL209W, strain ssb2, stronger effect = lower value 1.01 | S. cerevisiae deletion strains, locus YNL233W, strain BNI4, stronger effect = lower value 0.986 | S. cerevisiae deletion strains, locus YNL248C, strain rpa49, stronger effect = lower value 1 | S. cerevisiae deletion strains, locus YNL250W, strain rad50, stronger effect = lower value 0.972 | S. cerevisiae deletion strains, locus YNL271C, strain bni1, stronger effect = lower value 0.966 | S. cerevisiae deletion strains, locus YNL298W, strain CLA4, stronger effect = lower value 1 | S. cerevisiae deletion strains, locus YNL307C, strain MCK1, stronger effect = lower value 0.996 | S. cerevisiae deletion strains, locus YNL322C, strain KRE1 (second series), stronger effect = lower value 0.975 | S. cerevisiae deletion strains, locus YNL322C, strain KRE1, stronger effect = lower value 0.991 | S. cerevisiae deletion strains, locus YNR049C, strain mso1, stronger effect = lower value 0.996 | S. cerevisiae deletion strains, locus YNR052C, strain pop2, stronger effect = lower value 0.993 | S. cerevisiae deletion strains, locus YOL006C, strain TOP1, stronger effect = lower value 0.978 | S. cerevisiae deletion strains, locus YOL012C, strain htz1 2 | S. cerevisiae deletion strains, locus YOL147C, strain pex11, stronger effect = lower value 0.985 | S. cerevisiae deletion strains, locus YOR001W, strain rrp6, stronger effect = lower value 0.971 | S. cerevisiae deletion strains, locus YOR061W, strain CKA2, stronger effect = lower value 0.995 | S. cerevisiae deletion strains, locus YOR069W, strain VPS5, stronger effect = lower value 1 | S. cerevisiae deletion strains, locus YOR070C, strain gyp1, stronger effect = lower value 0.999 | S. cerevisiae deletion strains, locus YOR080W, strain dia2, stronger effect = lower value 0.98 | S. cerevisiae deletion strains, locus YOR083W, strain WHI5, stronger effect = lower value 0.956 | S. cerevisiae deletion strains, locus YOR106W, strain vam3, stronger effect = lower value 0.988 | S. cerevisiae deletion strains, locus YOR136W, strain idh2, stronger effect = lower value 1 | S. cerevisiae deletion strains, locus YOR144C, strain elg1, stronger effect = lower value 0.992 | S. cerevisiae deletion strains, locus YOR184W, strain ser1, stronger effect = lower value 1.01 | S. cerevisiae deletion strains, locus YOR231W, strain MKK1, stronger effect = lower value 0.992 | S. cerevisiae deletion strains, locus YOR265W, strain rbl2, stronger effect = lower value 0.998 | S. cerevisiae deletion strains, locus YOR270C, strain vph1, stronger effect = lower value 1.04 | S. cerevisiae deletion strains, locus YOR290C, strain snf2, stronger effect = lower value 0.996 | S. cerevisiae deletion strains, locus YOR316C, strain cot1, stronger effect = lower value 0.998 | S. cerevisiae deletion strains, locus YPL051W, strain arl3, stronger effect = lower value 0.992 | S. cerevisiae deletion strains, locus YPL055C, strain LGE1, stronger effect = lower value 1 | S. cerevisiae deletion strains, locus YPL078C, strain atp4, stronger effect = lower value 0.98 | S. cerevisiae deletion strains, locus YPL106C, strain sse1, stronger effect = lower value 0.974 | S. cerevisiae deletion strains, locus YPL240C, strain hsp82, stronger effect = lower value 0.99 | S. cerevisiae deletion strains, locus YPL241C, strain CIN2, stronger effect = lower value 0.996 | S. cerevisiae deletion strains, locus YPL256C, strain CLN2, stronger effect = lower value 1.02 | S. cerevisiae deletion strains, locus YPR119W, strain clb2, stronger effect = lower value 0.994 | S. cerevisiae deletion strains, locus YPR141C, strain kar3, stronger effect = lower value 0.966 | S. cerevisiae deletion strains, locus YPR163C, strain tif3, stronger effect = lower value 0.976 | S. cerevisiae deletion strains, locus YPR167C, strain met16, stronger effect = lower value 0.989 | S. cerevisiae deletion strains, strain wtn01, stronger effect = lower value 0.997 | S. cerevisiae strains, strain wild type, stronger effect = lower value 0.995
